Compound activity (PubChem)
Only some compounds are listed: those with a hit (about 1.9% of all), similar ones and a draw of the others.
HTT cytoprotect = qHTS Multiplex Assay to Identify Dual Action Probes in a Cell Model of Huntington: Cytoprotection (ATP) | PC12 HTT-Q103 induced, cytoprotection, ATP luminescence, 40 h | AID 1471, 2008 | Potency, µM (doses to about 56.4 µM), for inactives: cytoprotection (ATP increase), hits mostly activators | 0.14% of 230,000 active; further: % of control where 0% means no effect; nearly all actives have a fitted effect of over 45% in size
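Compounds added alongside 100 nM tebufenozide, which induces toxic Q103 huntingtin exon 1-GFP in stable PC12 cells; surviving cells quantified by luminescent ATP measurement. Medium: phenol red-free DMEM, 5% equine and 5% calf serum.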
IMPase Li cell = qHTS Assay for Identifying the Cell-Membrane Permeable IMPase Inhibitors: Potentiation with Lithium. Potency, µM (highest dose often 59.4 µM), for inactives: at the highest dose activity, negative = IMPase inhibition, actives largely listed as inhibitors. 0.35% of 210,000 active. CHO-M1 cells, IP1 TR-FRET (IP-One), carbachol + lithium;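 further: IP1 builds up when IMPase is blocked and the TR-FRET signal falls; plate controls were basal vehicle for no effect and high inhibitor control for full effect; nearly all actives have a fitted effect of over 50% in size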
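Readout is a homogeneous TR-FRET IP1 immunoassay (Ex 320, Em 665 and 620), where raised cytosolic IP1 lowers signal. Cells were CHO-M1 treated 30 min at 37C with test compounds plus a little lithium; AC50 values came from Hill-equation fitting.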
NPSR antag = qHTS Assay for Antagonists of the Neuropeptide S Receptor: cAMP Signal Transduction. CHO-NPSR cells, cAMP TR-FRET, antagonist mode. Potency, µM (titrated, usually from 38.3 µM), inactives show top-dose activity change, negative = inhibition, usual class: inhibitors. 1% of 220,000 active; further: on the % scale 0 is the no-effect control and ±100 the full control effect; nearly all actives have a fitted effect of over 50% in size
Target sequence (Q6W5P4 whole entry, looked up): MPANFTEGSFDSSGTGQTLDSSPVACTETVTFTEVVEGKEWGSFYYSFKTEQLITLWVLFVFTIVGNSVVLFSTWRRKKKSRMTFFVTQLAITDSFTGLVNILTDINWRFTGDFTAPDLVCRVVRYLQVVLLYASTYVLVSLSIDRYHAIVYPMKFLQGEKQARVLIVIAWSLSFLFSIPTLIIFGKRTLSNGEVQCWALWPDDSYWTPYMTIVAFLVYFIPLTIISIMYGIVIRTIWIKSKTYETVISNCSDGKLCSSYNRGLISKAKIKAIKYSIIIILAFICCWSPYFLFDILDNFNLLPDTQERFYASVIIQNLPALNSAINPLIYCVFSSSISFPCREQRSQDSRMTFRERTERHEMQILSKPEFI
HttQ103 aggreg = qHTS Multiplex Assay to Identify Dual Action Probes in a Cell Model of Huntington: Aggregate Formation (GFP). PC12 HttQ103-GFP aggregates, Acumen cytometry, 40 h. Potency, µM (titrated, usually from 46.1 µM), inactives show at the highest dose activity change, negative = inhibition, most hits filed as inhibitors. 1.1% of 220,000 active. AID 1688, 2009; further: on the % scale 0 is the no-effect control and ±100 the full control effect; nearly all actives have a fitted effect of over 60% in size
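PC12 cells with ecdysone-inducible HTT exon1 Q103-GFP, induced by 100 nM tebufenozide, given compounds in a concentration series. GFP aggregates (1–25 um, 6 SD above background) counted in lysates by laser-scanning cytometry, 488 nm excitation.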
ERK EGF block = qHTS Assay for Inhibitors of the ERK Signaling Pathway using a Homogeneous Screening Assay; Stimulation with EGF | 0.41% of 130,000 active | HEK293-V1b, EGF-stimulated phospho-ERK AlphaScreen | AID 1454, 2008 | Potency, µM (top dose mostly 11.5 µM), inactives show at the highest dose activity change, negative = inhibition, most hits filed as inhibitors;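 further: plate controls were stimulated vehicle wells for no effect and unstimulated vehicle basal for full effect; nearly all actives have a fitted effect of over 55% in size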
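Stably V1b-transfected HEK293 cells; 30 min compound, then EGF 25 nM final for 5 min at 37C; 10 min lysis; phospho-ERK by AlphaScreen after 5 hr beads at room temperature.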
* marks the source's active call; other numbers are inactive results; ! = repeats disagree; [ ] = another dose, or the depositor's remark. The call rests on the fitted dose curve; in most records, active means well fitted curve in the direction sought with a large enough effect; inconclusive means small, poorly fitted or top-dose-only effect, or another doubt; inactive means no such curve, though single readings can be large; an effect the other way counts as inactive or inconclusive. Potency means the concentration at half of the fitted maximal effect.

Results for O=C(Nc1cc(Cl)ccc1O)c1cc2n(n1)C(C(F)(F)F)CC(c1ccc3c(c1)OCO3)N2 (centres undefined) ?
HTT cytoprotect: -23%[10 µM]; IMPase Li cell: 17%; NPSR antag: 6.3µM*; HttQ103 aggreg: 10%

Results for Cc1nc2ccccc2nc1OCc1ccccc1 ?
HTT cytoprotect: 24%[10 µM]; IMPase Li cell: 3%; NPSR antag: -11%; HttQ103 aggreg: 11%; ERK EGF block: -3%

What do the screens show for `c1coc(CNc2nc3nonc3nc2NCc2ccco2)c1`?
HTT cytoprotect: -10%[10 µM]; IMPase Li cell: 6%[38.3 µM]; NPSR antag: -5%[46.1 µM]; HttQ103 aggreg: 11µM*

Results for CC1CN(c2ncnc3c2oc2ccccc23)CC(C)O1 (centres undefined) ?
HTT cytoprotect: -25%; IMPase Li cell: 8%[38.3 µM]; NPSR antag: -9%[46.1 µM]; HttQ103 aggreg: 13%

What do the screens show for `COc1ccc(-c2nc(-c3ccccc3)c(Nc3ccc4ccccc4c3)o2)cc1`?
HTT cytoprotect: 19%; IMPase Li cell: 14%; ERK EGF block: -5%

How did Cc1ccc(NC(=O)Nc2ccccc2)cc1[N+](=O)[O-] do in these assays?
HTT cytoprotect: -16%[10 µM]; IMPase Li cell: 4%; NPSR antag: -51%; HttQ103 aggreg: 4%; ERK EGF block: inconclusive

What do the screens show for `OCCCCCNc1ncnc2ccccc12`?
HTT cytoprotect: 29%[10 µM]; IMPase Li cell: 5%; NPSR antag: 7%[46.1 µM]; HttQ103 aggreg: 7.9µM*; ERK EGF block: 3%

What do the screens show for `O=C(c1ccccc1F)N1CCN(CC2CC3C=CC2C3)CC1` (centres undefined)?
HTT cytoprotect: 11%; IMPase Li cell: 5%[38.3 µM]; NPSR antag: -6%[46.1 µM]; HttQ103 aggreg: -13%

What do the screens show for `O=C1c2cccc(OCc3ccc(F)cc3)c2CCN1Cc1ccc(F)cc1`?
HTT cytoprotect: 30%[10 µM]; IMPase Li cell: 20%; NPSR antag: -16%; HttQ103 aggreg: 20µM*; ERK EGF block: -3%

Results for CN(C)c1ncnc2c1ncn2C1OC(CO)C(O)C1O (centres undefined) ?
HTT cytoprotect: -103%; IMPase Li cell: 17%[38.3 µM]; NPSR antag: -8%[46.1 µM]; HttQ103 aggreg: 4.5µM*

What do the screens show for `COc1ccc(C(=O)n2cc(C(=O)c3cc(C)ccc3O)cn2)cc1`?
HTT cytoprotect: 3%[10 µM]; IMPase Li cell: -5%; NPSR antag: 16%; HttQ103 aggreg: 32µM*; ERK EGF block: -6%

What do the screens show for `Cc1ccccc1/C=C/c1cc[n+](C)cc1`?
HTT cytoprotect: -22%; IMPase Li cell: 1%; NPSR antag: -13%; HttQ103 aggreg: -29%; ERK EGF block: -7%

What do the screens show for `O=C1CCCC(C(C(=O)OCc2ccccc2)C(=O)OCc2ccccc2)C1` (centres undefined)?
HTT cytoprotect: inconclusive; IMPase Li cell: 7%; ERK EGF block: -10%

Results for Cc1ccc(C)c(NC(=O)c2ccccc2NS(=O)(=O)c2cc([N+](=O)[O-])ccc2C)c1 ?
HTT cytoprotect: -52%[10 µM]; IMPase Li cell: 5%; NPSR antag: -36%; HttQ103 aggreg: 2.8µM*; ERK EGF block: -1%

How did Cc1ccc(C#CC[N+]2(CC#Cc3ccc(C)cc3)CCCCC2)cc1 do in these assays?
HTT cytoprotect: -17%[10 µM]; IMPase Li cell: 26%; NPSR antag: 10%; HttQ103 aggreg: 11µM*; ERK EGF block: -1%

Results for S=C(Nc1ccccc1)c1ccccn1 ?
HTT cytoprotect: -42%[10 µM]; IMPase Li cell: 39%[38.3 µM]; NPSR antag: 4µM*; HttQ103 aggreg: -10%[9.22 µM]; ERK EGF block: 11%[57.5 µM]

What do the screens show for `Cc1nc(SC(C(N)=O)c2ccccc2)c(C#N)c(C)c1C` (centres undefined)?
HTT cytoprotect: -1%[10 µM]; NPSR antag: -18%; HttQ103 aggreg: -6%[9.22 µM]; ERK EGF block: 4%[57.5 µM]

Results for Nc1nc(NC(=O)c2ccccc2)nn1-c1ccccc1 ?
IMPase Li cell: 2%; NPSR antag: 12%; HttQ103 aggreg: -2%; ERK EGF block: 14%
